# Screens (PubChem BioAssay)
# IL1B secr inh: inflammasome signaling inhibition, IL-1 beta readout; THP-1 LPS/ATP IL-1B secretion, AlphaLISA, 16 h; hits give low values; activity change, % at 57.5 µM; 360,000 compounds, 4.7% hits; in the data active = activity change below about -50%; inconclusive = mostly about -30% to -49%
#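 Secreted IL-1B measured by AlphaLISA bead assay after 16 h compound exposure of THP-1 cells; compounds (final up to 57.5 uM) added 1 h before LPS (250 ng/mL) and ATP (1.25 mM) stimulation; lower signal means less secretion.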
# TDP1 cell CPT: DT40-hTDP1 cell growth loss with CPT; chicken DT40 Tdp1-/-;hTDP1 cells + 20 nM CPT, ATP luminescence, 48 h; Potency, µM (top dose mostly 46.2 µM), inactives show top-dose activity change, negative = growth inhibition, most hits filed as inhibitors; 420,000 compounds, 12% hits; AID 686979; also: potency is read from the fitted curve at half-maximal effect; nearly all actives have a fitted effect of over 55% in size
#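 Chicken DT40 Tdp1-/- cells complemented with human TDP1, 400 cells/well, exposed to compounds plus 20 nM camptothecin for at least 48 h at 37 C; viability read as ATP content by CellTiter-Glo luminescence.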
# HT1080NT lethal: kills 2HG-producing HT-1080-NT fibrosarcoma cells | HT-1080-NT fibrosarcoma viability, CellTiter-Glo ATP luminescence, 48 h | Potency, µM (top dose mostly 46.1 µM), without a hit: at the highest dose activity, negative = less viability, actives largely listed as cytotoxic | 360,000 compounds, 1.6% hits | AID 686970;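 also: NT is the 2HG producing partner of a matched IDH1 knockdown line; potency is read from the fitted curve at half-maximal effect; 0% = DMSO-treated cells and -100% = media-only wells without cells; nearly all actives have a fitted effect of over 55% in size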
#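 Viability by CellTiter-Glo luminescence after 48 h compound exposure at 37C of HT-1080-NT cells (750/well, RPMI, 5% FBS). % activity scaled between DMSO wells and medium-only wells, then curve-fitted and categorized by curve class.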
# TDP1 cell noCPT: qHTS for Inhibitors of human tyrosyl-DNA phosphodiesterase 1 (TDP1): qHTS in cells in absence of CPT | DT40 Tdp1-/- hTDP1 cells, no CPT, ATP luminescence, 48 h | Potency, µM (titrated, usually from 46.2 µM), without a hit: at the top dose activity change, negative = growth inhibition, hits mostly inhibitors | 420,000 compounds, 15% hits | AID 686978, 2013; also: potency is read from the fitted curve at half-maximal effect; nearly all actives have a fitted effect of over 55% in size
#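 Growth of hTDP1-complemented DT40 Tdp1-knockout cells is measured by ATP luminescence after at least 48 hr compound exposure at 37 °C, with DMSO substituting for the 20 nM CPT used in the parallel screen.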
# HT1080 IDH1KD tx: toxicity to HT-1080 IDH1 knockdown cells (counter line); HT-1080 IDH1 knockdown viability, ATP luminescence, 48 h; Potency, µM (top dose mostly 46.1 µM), for the others: at the top dose activity, negative = toxicity, hits mostly cytotoxic; 360,000 compounds, 2% hits;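 also: potency is read from the fitted curve at half-maximal effect; 0% = DMSO wells and -100% = cell-free medium wells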
#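 Assay cells: HT-1080 with IDH1 knockdown, 750 per well, RPMI/5% FBS. Exposure: 48 h at 37 °C following 2 h pre-incubation. Read: CellTiter-Glo luminescence; fitted concentration-response, curve class assigned.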
# The depositor's hits bear a star; ? = inconclusive; . = not tested or not shown; ! = a repeat was not active; [ ] = remark or other dose. Rows were chosen to be rich in hits. Some 19% of all compounds tested hit in one or more screens of this group. Unless noted, calls follow the shape of the dose curve; as a rule, active = well fitted curve in the direction sought with a large enough effect; inconclusive = small, poorly fitted or top-dose-only effect, or another doubt; inactive = no such curve, though single readings can be large; an effect the other way counts as inactive or inconclusive. Unless noted, % is scaled to controls: 0 for no effect and ±100 for the full control effect.
SMILES,IL1B secr inh,TDP1 cell CPT,HT1080NT lethal,TDP1 cell noCPT,HT1080 IDH1KD tx
CN(C)CCNC(=O)c1sc2cccc(F)c2c1Cl,-13,21%,-5%,-23%,-22%
CC(=O)c1c(C)[nH]c(C(=O)NCc2ccccc2Cl)c1C,57,?,0%,?,-1%
Cc1cc(C)c2cc(CN(CCN(C)C)C(=O)Nc3ccccc3Cl)c(=O)[nH]c2c1,-24,?,0%,15µM*,-9%
CC(=O)c1cc2c(cc1N/C(=N/S(=O)(=O)c1ccc(C)cc1)c1ccccc1)OCO2,-15,23µM*!,12%,?,7%
CC(=O)c1cccc(Nc2nc(-c3ccccc3)cs2)c1,-1,?,-21%,?,-17%
CCCN1CCC(=O)N([C@H](COc2ccccc2)CC(C)C)CC1,-9,?,-5%,?,1%
COc1ccc(CN2CC(=O)N(c3cccc(Cl)c3)C2=S)cc1OC,-8,-77%,-6%,15µM*,-18%
CC(C)Oc1ccc(CNC(=O)c2ccc(Cn3c(=O)c4cccn4c4cccnc43)cc2)cc1,.,?,.,0.46µM*,.
Oc1ccc(C[C@@H]2CNCCN2CCc2cc(C(F)(F)F)cc(C(F)(F)F)c2)cc1,-67*,23µM*,?,?,-22%
COc1ccc(C(=O)OCCN2CCCCC2)cc1,-2,1%,9%,0%,0%
CN(C)c1ccc(/C=C2\CCc3cc(N)ccc32)cc1,.,5%,.,-28%,.
O=C(Cc1n[nH]c(=O)c2ccccc12)OCC(=O)c1ccc(F)cc1,9,-1%,0%,-6%,8%
COC(=O)c1ccc(Oc2nc(N3CCCCC3)nc(N3CCOCC3)n2)cc1,-55*,-23%,-10%,-20%,-10%
COc1ccc(-c2oc3c(OC)c(OC)c(OC)c(O)c3c(=O)c2OC)cc1OC,34,?,-10%,21µM*,-12%
CCOC(=O)[C@]12CCC=C1N(Cc1ccc(Cl)cc1Cl)C(=O)[C@H](CC(=O)N1CCCCC1)C2,13,?,?,?,?
Cc1ccc(OC(F)F)c(NC(=O)Nc2cccc(C(F)(F)F)c2)c1,-99*,13µM*,?,?,?
COc1ccccc1CC(=O)N1CCC(n2nccc2NC(=O)C2CCOC2)CC1 (stereo not given),-10,-2%,0%,9%,0%
COc1cc2c(cc1NC(=O)CN1CCN(S(=O)(=O)c3ccccc3F)CC1)oc1ccccc12,37,15µM*,-2%,21µM*,-1%
COc1ccc2cc3c(N)nn(C(=O)C4CCC(C(C)(C)C)CC4)c3nc2c1 (stereo not given),-86*,9.2µM*,15%,18µM*,6%
CN1CCN(c2ccccc2NC(=O)c2cccc(OCc3ccccc3)c2)CC1,-65*,?,?,21µM*,18µM*
O=c1ccn([C@@H]2O[C@H](CNCc3cccc4c3sc3ccccc34)[C@@H](O)[C@H]2O)c(=O)[nH]1,-18,8%,-16%,-2%,-16%
Nc1ccc2cc3ccccc3cc2c1,-13,?,5%,?,-4%
Cc1ccc(S(=O)(=O)Nc2ccc(S(=O)(=O)Nc3ncccn3)cc2)cc1,19,-2%,0%,-19%,4%
CC1CC(C)CN(S(=O)(=O)c2ccc(C(=O)N3CCCC3)cc2)C1 (stereo not given),-5,-16%,-3%,?,-6%
CCn1cc(C(=O)NCc2ccccc2OC)c(=O)c2cc(S(=O)(=O)N3CCCCC3)ccc21,.,18µM*,.,?,.
SMILES,IL1B secr inh,TDP1 cell CPT,HT1080NT lethal,TDP1 cell noCPT,HT1080 IDH1KD tx
Cc1cccc(CN2CCN(C(=O)CCc3nnc(C4CCCCC4)o3)CC2)c1,-13,-21%,-4%,?,-3%
CCOc1ccc(C(=O)CCC(=O)NN2CCCCC2)cc1,4,0%,13%,-2%,14%
N#C/C(=C/c1ccc(Sc2nc3ccccc3[nH]2)o1)c1ccccc1F,-96*,21µM*,?,16µM*,?
Cc1ccc(CN2CCN(Cc3cnn(-c4ccc(Cl)cc4)c3)CC2CCO)o1 (stereo not given),-57*,?,-24%,?,-3%
O=C(CSc1nc(-c2ccccc2)cs1)NCCCN1CCCC1=O,15,-6%,-10%,4%,0%
Cc1cc(C[n+]2cc(Cl)ccc2N)c2ncccc2c1,-76*,-29%,-11%,?,-17%
COc1ccccc1N1CCN(C(=O)/C=C/c2ccccc2)CC1,4,?,-2%,16µM*,0%
CC(C)c1onc(C(=O)NCc2ccc(Cl)cc2)c1[N+](=O)[O-],-25,?,-2%,?,3%
CCCCNS(=O)(=O)c1ccc2nc(-c3cccnc3)cc(C(=O)NCC(OC)OC)c2c1,9,1%,1%,-12%,17%
COc1cc(NC(=O)c2ccc(-c3c(C)noc3C)c3ccoc23)cc(OC)c1OC,-14,13µM*,-27%,8.2µM*,?
O=C(O)CCC(=O)CCC(=O)c1ccc(Cl)cc1,13,-9%,7%,0%,-29%
COc1cc(NC(=O)c2noc(C)c2[N+](=O)[O-])c(OC)cc1Cl,-7,15µM*,1%,6.5µM*,3%
Cc1[nH]c2ccccc2c1C1=CC(=O)C=CC1=O,-101*,1.6µM*,-13%,1.8µM*,21µM*
Cc1ccccc1NC(=O)N1CCCC1C(=O)NCc1cccs1 (stereo not given),-19,-7%,-2%,-6%,2%
CCC(=O)NC(c1ccco1)c1cc(Cl)c2cccnc2c1O (stereo not given),157,?,?,3.7µM*,3.7µM*
COc1ccc(-c2cnc3c(NC(C)=O)cc(-c4cccc(C(=O)NCCO)c4)cn23)cc1OC,-55*,21µM*,-18%,21µM*,-17%
Cc1nc(NCCc2ccccc2)sc1C(=O)N(C)C,3,-21%,16%,?,4%
CCCCOc1ccc(C2CC(=O)NC2=O)cc1 (stereo not given),2,2%,5%,-11%,8%
COc1ccc(/C=C\c2onc(C)c2S(=O)(=O)N2CCC(C(=O)Nc3ccccc3OC)CC2)cc1,.,?,.,23µM*,.
CCOC(=O)c1cc(-c2ccc(C)cc2)n(CCC(=O)NCCN(C)C)c1C,-4,?,?,-24%,?
Cc1ccc(-c2cc(-c3ccc(Cl)cc3)c(C#N)c(N)n2)o1,-6,6.5µM*,3%,9.2µM*,-12%
O=C(O)/C=C/c1ccc(S(=O)(=O)Nc2ccccc2C(=O)Nc2ccc(F)cc2)cc1,9,-11%,15%,-2%,7%
